Sa RN4220 lethal – S. aureus RN4220 growth inhibition | AID 1259311 | OD600, 16 h | inhibition, % (test concentration not listed) | 0.33% of 330,000 active; in the data active = inhibition above about 85%
PriA SSB inh – blocks PriA binding to SSB C-terminal tail | AlphaScreen SSBct-PriA binding, biotinylated peptide | inhibition, % at 33 µM | 0.6% of 430,000 active | AID 1272365; in the data active = inhibition mostly above about 37%, no sharp cut-off; inactive = mostly below about 20%
ugtP null kill – growth inhibition of S. aureus ugtP deletion strain | growth inhibition, % (test concentration not listed) | S. aureus RN4220 ugtP deletion, OD600 growth, 16 h | 0.54% of 330,000 active; in the data active = growth inhibition above about 68%
Mtb hypoxia rep – Mtb hypoxia fluorescent reporter inhibition. fluorescence inhibition, % (no concentration beside the values). 0.1% of 300,000 active. M. tuberculosis hypoxia-regulated fluorescent reporter, fluorescence; in the data active = fluorescence inhibition mostly above about 23%, no sharp cut-off; inactive = mostly below about 17%
Mtb bLac sens – beta-lactam sensitization of Mtb H37Rv; AID 434955; inhibition, % at 25 µM; M. tuberculosis H37Rv growth with meropenem, percent inhibition; 0.27% of 330,000 active; call rule not given here;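 also: growth measured after seven days incubation then overnight dye step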
Numbers stand for hits; 0 = inactive; ? = inconclusive; - = no result shown. A selection: hits, their analogues and other compounds. The true share with any hit is near 1%.

SMILES	Sa RN4220 lethal	PriA SSB inh	ugtP null kill	Mtb hypoxia rep	Mtb bLac sens
COc1ccc(N(CCCN2C(=O)c3cccc4cccc(c34)C2=O)C(=O)c2cccs2)cc1	0	0	0	0	0
CN1CCN(c2cc(NC(=O)c3ccc(S(=O)(=O)N4CCCCC4)cc3)ncn2)CC1	-	0	-	-	-
O=C(NC(=S)N1CCN(c2ccc(Cl)cc2[N+](=O)[O-])CC1)c1cccs1	-	39	-	-	0
CN1CCN(c2oc(COc3ccc(-c4ccccc4)cc3)nc2C#N)CC1	0	59.9	0	0	0
O=c1ccc(N2CCOCC2)n[nH]1	-	0	-	-	-
Cc1cc2cc(CNS(=O)(=O)c3ccc(Br)cc3)ccc2n1C	-	36.0	-	-	-
O=C(N=c1scc(-c2ccccc2)n1CCc1ccccc1)c1ccccc1	-	0	-	-	-
O=C(NC(=S)Nc1nc2c(s1)CSc1ccccc1-2)c1ccccc1	0	0	83.5	0	-
O=C(/C=C/c1ccco1)NC(=S)Nc1ccccc1N1CCCC1	0	0	99	0	0
CC(=CC(=O)OCCCCCCCCC(=O)O)CC1OCC(CC2OC2C(C)C(C)O)C(O)C1O (stereo not given)	100	-	100	0	-
CCCCOc1ccc(Cc2c(Cl)nc(SC)nc2N2CCOCC2)cc1	0	0	92	0	0
CCOc1ccc2ccccc2c1C(=O)N1CCC(Oc2cnccn2)CC1	-	0	-	-	-
O=C(Nc1nc(-c2ccccn2)cs1)C1CC1c1ccccc1Cl (stereo not given)	-	0	-	-	-
COc1ccc(NC(=O)CSc2nccn2Cc2ccccc2)cc1	0	46	0	0	0
Cc1ccn(CC(=O)N/N=C/c2cc([N+](=O)[O-])ccc2O)n1	-	-	-	-	0
COc1cc(C#Cc2c(-c3cncn3C)n(C)c3ccc(Br)cc23)cc(OC)c1	99.3	0	98.7	0	0
CC1CC(=NNc2ccc([N+](=O)[O-])cc2[N+](=O)[O-])CC(C)(C)C1 (stereo not given)	0	0	0	0	-
O=C(Nc1ccc(NC(=S)NC(=O)c2ccccc2F)cc1)c1cccs1	0	0	0	-	0
COC(=O)c1ccc2c(=O)n(CCN(Cc3ccco3)C3CCCC3)c(=S)[nH]c2c1	-	0	-	-	-
COc1cccc2sc(Nc3nc(-c4nc5ccccc5s4)cs3)nc12	-	0	-	-	-
O=C(Nc1ccc(S(=O)(=O)N2CCCC2)cc1)c1ccccc1	0	0	0	0	0
CCN1CCN(Cc2ccc(NC(=O)c3cc(NC(=O)c4cc5cccc(OC)c5o4)cc(OC)c3)cc2C(F)(F)F)CC1	0	72.8	0	0	0
COc1cccc(NC(=O)CSc2nnc(C3CC(=O)N(c4ccc(OC)c(Cl)c4)C3)o2)c1 (stereo not given)	-	0	-	-	-
NS(=O)(=O)c1ccc(NC(=O)C(C(=O)Nc2ccc(S(N)(=O)=O)cc2)C23CC4CC(CC(C4)C2)C3)cc1	-	0	-	-	-
O=C(CSc1ncc(-c2ccc(Cl)c(Cl)c2)n1Cc1ccccc1)Nc1cccc(Cl)c1	-	0	-	-	-
SMILES	Sa RN4220 lethal	PriA SSB inh	ugtP null kill	Mtb hypoxia rep	Mtb bLac sens
c1ccc(-c2csc(Nc3cccnc3)n2)nc1	0	71	0	0	0
O=C(Cn1c(=O)oc2ccccc21)N1CC(Oc2nc3c(C(F)(F)F)cccc3s2)C1	-	0	-	-	-
Cc1onc(-c2ccccc2)c1C(=O)NC(=S)NNC(=O)c1ccccc1O	0	64.1	0	0	0
CC(C)(C)c1csc(NC(=O)c2ccc(N3CCOCC3)c([N+](=O)[O-])c2)n1	-	39.0	-	-	-
CC1CN=C(N(C(=O)Nc2ccccc2)C(C)C)S1 (stereo not given)	0	0	0	0	0
Clc1ccc2c(c1)c1cc(Cl)ccc1n2CN1CCOCC1	0	0	84	0	0
CN(C)CCCN1C(=O)c2cccc3c(Br)ccc(c23)C1=O	0	0	0	67	0
O=C(Cc1ccc(NC(=O)N2CCNC2=O)cc1)NC1CC1	-	0	-	-	-
CC1CCN(S(=O)(=O)c2ccc(C(=O)Nc3cccc(Cl)c3Cl)cc2)CC1	-	0	-	-	-
Cc1ccccc1NS(=O)(=O)c1ccc2c(c1)NC(=O)CCS2	88.7	0	0	0	0
CCN(CC)C(=S)SCC(=O)Nc1c(Cl)cccc1Cl	-	0	-	-	-
Cc1ccc2nc(N3C(=O)C(O)=C(C(=O)c4ccc(C)o4)C3c3ccc(O)cc3)sc2c1 (stereo not given)	0	0	87.3	0	0
CCOC(=O)C1CCN(C(=O)CCCSc2ccc(NC(C)=O)nn2)CC1	-	0	-	-	-
O=C(CSc1ccncc1)NCCn1ncc2c(=O)n(Cc3cccc(F)c3)cnc21	-	0	-	-	-
CCOc1ccc2oc(C(=O)OCC(=O)N3C(C)CCCC3C)c(C)c2c1 (stereo not given)	0	0	0	25	0
COc1ccc(NC(=O)CN2CCN(CC(=O)Nc3ccc(OC)c(OC)c3)CC2)cc1	0	0	0	-	0
C[C@H]1c2cccc(O)c2C(O)=C2C(=O)C3(O)C(O)=C(C(N)=O)C(=O)[C@@H](N(C)C)[C@@H]3[C@@H](O)[C@@H]21 (stereo not given in full)	-	0	-	-	0
C=CCN1C(=O)/C(=C/c2ccc(OC(C)=O)c(OCC)c2[N+](=O)[O-])SC1=S	99	0	100	0	-
C[C@H](NC(=O)c1ccco1)C(=O)Nc1nc(-c2ccccn2)cs1	0	53	0	0	-
CN(CC(=O)Nc1ccc(Cl)cc1)C(=O)c1ccc(N2CCCC2=O)cc1	0	0	0	0	0
COc1ccc(OC)c(Nc2nc(CC(=O)Nc3cccc(C)c3C)cs2)c1	-	24.0	-	-	-
CCCCCOc1ccc(NC(=O)CSc2cccc3cccnc23)cc1	0	79	0	0	0
COc1cc([N+](=O)[O-])ccc1NC(=O)c1nnn(-c2ccc(Cl)cc2)c1C	-	0	-	-	-
